Assay outcomes from PubChem.
Pf Dd2 growth: qHTS Primary assay for Inhibitors of Plasmodium falciparum Dd2 growth in vitro; P. falciparum Dd2 growth, SYBR Green, 72 h; Potency, µM (doses to about 28.9 µM), for the others: top-dose activity, negative = inhibition, actives largely listed as inhibitors; 120,000 tested, 4.3% active; active = well fitted inhibition curve with a large enough effect;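 note: plate controls were DMSO vehicle for no effect and reference drug for full effect; nearly all actives have a fitted effect of over 65% in size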
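Readout: SYBR Green fluorescence, 485 nm excitation, 535 nm emission, after ~16 h lysis at 37C. Before that, Dd2-infected red cells (2.5% hematocrit) grew 72 h with compound, 29 uM top final concentration.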
An asterisk follows results filed as active; i = inactive; [ ] = another dose, or the depositor's remark. Many of the other results were omitted from the sample, so hits are more common in it than they were. Potency is the fitted concentration of half-maximal effect.

SMILES	Pf Dd2 growth
O=C1CC(c2c(F)cccc2Cl)c2c(ccc3ccccc23)N1 (stereo unspecified)	i
Cc1ccc(-n2ncc(C(=O)N3CCN(c4ncccn4)CC3)c2C2CCN(C(=O)OC(C)(C)C)CC2)cc1	41%
COc1ccc(-c2ccc3c(c2)C(=O)N2CC[C@H](NC(=O)CSC)[C@H]2C(=O)N3)cc1	i
COc1ccccc1N1CCN(S(=O)(=O)c2ccc3[nH]c4c(c3c2)CCCC4)CC1	-6%
Cc1ccccc1CSc1ncc(CO)n1Cc1ccc(F)cc1	i
CC(C)CC(=O)NCC(=O)N1CCN(c2ccccn2)CC1	-4%
COCCNC(=O)c1ccc(-c2ccc(N3CCCCCC3)nc2)cc1	i
Fc1ccc(Cc2cn3cc(-c4ccc(F)cc4)nc3s2)cc1	-17%
CC1=C(C(N)=O)C(c2ccccc2F)n2nc(-c3ccc(Cl)cc3)nc2N1 (stereo unspecified)	-13%
Cc1cccc(C)c1NC(=O)CN1C(=O)NC2(CCC(C)CC2)C1=O (stereo unspecified)	8%
COCc1cn(C[C@H]2C[C@@H](NC(=O)Nc3cccnc3)[C@H](O)[C@@H]2O)nn1	-8%[44.1 µM]
CN(C)C(=O)c1cccnc1OC1CCN(C(=O)c2ccoc2)C1 (stereo unspecified)	-10%
CCOc1cccc2c1Oc1nc(-c3ccccc3)nc(SCC(=O)Nc3ccc(F)cc3)c1C2	7.9µM*
CCOC(=O)c1c(NC(=O)c2nc(SC)ncc2Cl)sc(C)c1C	11%
Cc1cccc(OCC(=O)NC2CCN(c3cc(C(F)(F)F)ncn3)CC2)c1	10%
NCCC(=O)N1CCC(n2nccc2NC(=O)c2ccc3c(c2)OCO3)CC1	2%
CC(C)c1ccc(C2NC(=O)c3n[nH]c(-c4cccs4)c32)cc1 (stereo unspecified)	i
CCc1ccccc1NC(=O)Cn1c(=O)n(-c2ccc(CC(=O)NCC3CCCO3)cc2)c(=O)c2ccccc21 (stereo unspecified)	i
Cc1ccc(C(=O)N2CCC3(CC2)N=C(c2ccccc2)NO3)s1	i
COc1cccc(N2C(=O)N(Cc3ccc(C#N)cc3)c3ccccc3S2(=O)=O)c1	-16%
CC(Cc1ccc2c(c1)OCO2)CN1CCC(CO)(CN2CCCC2)CC1 (stereo unspecified)	5µM*
Cc1ccnc(C(NC(=O)CCc2cc3n(n2)CCCNC3)C2CC2)c1 (stereo unspecified)	-5%
CSc1ccc(-c2nc3cc(C)ccn3c2Nc2ccc(C)cc2)cc1	0%
Cc1ccc(-n2ncc(C(=O)NCCCN3CCN(C)CC3)c2C2CCN(C(=O)OC(C)(C)C)CC2)c(C)c1	i
COc1ccc(OC)c(CNC(=O)c2ccc3c(c2)c(C)c(C)n3C)c1	-17%
SMILES	Pf Dd2 growth
CCc1nnsc1C(=O)NC(C)c1cnn(-c2ccccc2C)c1C (stereo unspecified)	i
CCC1c2nccn2CCCN1C(=O)Cc1ccc(OC)cc1 (stereo unspecified)	7.1µM*
CCN(CC)C(=O)[C@@H]1CCC[C@@H](NC(=O)c2cccnc2)CN(C)C(=O)C1	24%[44.1 µM]
O=C(O)CCCC(=O)N1CCN2C(=O)c3cc(Br)ccc3NC(=O)[C@H]2C1	-3%[44.1 µM]
Cc1ccc(-n2nc(C)c([C@@H]3C=C[C@@H](NS(=O)(=O)c4cccs4)C3)c2C)cc1Cl	11µM*
CCN1C(=O)CCN(C(=O)NC)CC12CCOCC2	17%
COc1ccc(S(=O)(=O)N2CCCC(Cc3noc(-c4ccccc4)n3)C2)cc1 (stereo unspecified)	4.5µM*
O=C(Cc1ccc(Cl)cc1)N1CCC2(CC1)CN(C1CCC1)CC2CO (stereo unspecified)	8.9µM*
O=C1CC(c2ccccc2)N(C(=O)C2CC2)CCCN(C(=O)c2ccc3ccccc3n2)CCN1 (stereo unspecified)	-13%
OC1(CN2CCN(c3nccs3)CC2)CCCNC1 (stereo unspecified)	-4%
COCCOC1CN(C2CCN(C(=O)Nc3ccccc3F)CC2)C12CCCCC2 (stereo unspecified)	i
CCCN1CCC2(Cc3ccccc3CN(C(=O)CCCC(=O)O)C2)C1 (stereo unspecified)	-2%
O=C(NCc1ccccc1)C1=NO[C@@H]2CN(Cc3ccc(F)c(F)c3)C[C@H]12	7%[44.1 µM]
O=C(NCCSc1c(-c2ccccc2)[nH]c2ccccc12)c1ccc(S(=O)(=O)N2CCOCC2)cc1	10µM*
CNC(=O)[C@@H](Cc1ccccc1)N1CCC[C@H]1C(=O)N1CCN(C)CC1	-18%[44.1 µM]
Cc1ccc(C)c(N2CCN(C(=O)c3cnn(C(C)(C)C)c3C3CCN(C(=O)OC(C)(C)C)CC3)CC2)c1	8.9µM*
CCc1nc2c(c(-c3ccc(Cl)cc3)n1)CCN(C(=O)c1ccccc1OC)CC2	i
COCCCNC(=O)C1CCN(c2nn3cc(-c4ccc(F)cc4)nc3s2)CC1	-4%
Cc1ccc(-n2c(=O)c3ccc(C(=O)NCc4ccccc4Cl)cc3n(CC(N)=O)c2=O)cc1	23%
O=C(NCCc1ccccc1)C1Cn2cccc2C(=O)N1Cc1ccccc1 (stereo unspecified)	-20%
O=C(NCCc1ccccc1)c1ccc(CSc2nc3ccncc3n2Cc2ccccc2)cc1	8.9µM*
CCOc1ccc(C(=O)N2CCN(C3CCN(C)C3=O)CC2)cc1OCC (stereo unspecified)	-6%
O=C1CCN(S(=O)(=O)c2ccccc2)CCCN(C(=O)c2ccc3ccccc3n2)CCN1	11µM*
CN(C)C(=O)c1nc(-c2cccc(F)c2)c2cnccn12	i
COC(=O)CNC(=O)C1c2ccccc2C(=O)N(Cc2ccccc2)C12CCCC2 (stereo unspecified)	-4%
SMILES	Pf Dd2 growth
CC(C)c1ccc(OCC(=O)c2ccc3c(c2)N(CCCC(=O)N2CCOCC2)C(=O)CO3)cc1	13µM*
CC1CCN(S(=O)(=O)c2ccc(C(=O)Nc3sc4c(c3C(N)=O)CC(C)(C)NC4(C)C)cc2)CC1	i
Cc1ccc(S(=O)(=O)N2CCCc3cc(NC(=O)c4ccc(F)c(F)c4)ccc32)cc1	-5%
Cc1noc(C2CCCCCN2C(=O)Cc2ccccc2)n1 (stereo unspecified)	-21%
Cc1cc(C)cc(N2C(=O)CSC23C(=O)N(CC(N)=O)c2ccccc23)c1 (stereo unspecified)	-13%
COc1cccc(-n2c(SCC(=O)c3ccc(Cl)cc3)nc3c([nH]c4ccccc43)c2=O)c1	i
c1cncc(CN2CCC(Oc3nccnc3N3CCc4ccccc43)C2)c1 (stereo unspecified)	3.5µM*
CCOC(=O)c1ccc(NC(=O)C2CCCN(c3cnccn3)C2)cc1 (stereo unspecified)	-11%
Cc1ccc2c(c1)CC(C)N2S(=O)(=O)c1nnc(NC(=O)C(C)C)s1 (stereo unspecified)	2%
CC(C)NC(=O)N[C@H]1CCN(C(=O)c2cccn2C)[C@@H]1C(=O)N[C@H](Cc1c[nH]c2ccccc12)C(N)=O	-20%
COCCN1C(=O)c2ccccc2C(C(=O)Nc2ccc(OC)c(OC)c2)C12CCCC2 (stereo unspecified)	-3%
COC(=O)N1CCC2(C1)C(=NC1CCCCC1)NC(=O)N2c1cccc(OC)c1 (stereo unspecified)	5%
CCN1c2cc(C(=O)Nc3cc(C)ccc3OC)ccc2C(=O)N2CCCCCC21 (stereo unspecified)	6.3µM*
Cc1ccc(NC(=O)/C(C#N)=C/c2ccccc2Cl)cc1C	18%
C#CCN(C)C(=O)CC1COc2ccc(C(=O)NCCOC)cc2N1C (stereo unspecified)	-10%
Cc1ccc(Cn2c(=O)n(CC3CCC(C(=O)N4CCOCC4)CC3)c(=O)c3sccc32)cc1 (stereo unspecified)	-7%
CCNC(=O)c1ccc(-n2c(-c3ccccc3)cc3c2CCCCC3)cc1	-2%
O=C1CC(c2ccccc2)N(C(=O)C2CCCC2)CCCCCCN1 (stereo unspecified)	-8%
COc1ccc(Cl)cc1NC(=O)Cn1c(=O)n(CCCC(=O)NCCc2ccc(OC)c(OC)c2)c(=O)c2ccccc21	11µM*
O=C1CCCN1CCN1CCOc2c(O)cc(-c3csc4ccccc34)cc2C1	11µM*
CCc1ccc(NC(=O)c2oc3c(c2C)-c2[nH]ncc2CC3)cc1	-7%
